High-throughput results: PubChem, National Center for Advancing Translational Sciences (NCATS)
In the library only some 11% were active in any assay of this set; here they are far more common.
HEK293 tox: cytotoxic compounds in HEK 293 cells. HEK 293 viability, ATP luminescence (CellTiter-Glo), 48-72 h. Potency, µM (doses to about 115 µM), for the others: top-dose activity change, negative = cytotoxicity, most hits filed as inhibitors. 94,000 compounds, 6.6% hits. AID 1345083; also: % is scaled to controls: 0 for no effect and ±100 for the full control effect; nearly all actives have a fitted effect of over 60% in size
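ATP-coupled CellTiter-Glo luminescence served as viability read-out, recorded 10 min after reagent addition at room temperature. HEK 293 cells, 250 cells/well, had been incubated with pintool-transferred compound for 48 or 72 hr at 37 degree Celsius.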
3T3 cytotox: kills NIH 3T3 cells | 94,000 compounds, 4.3% hits | Potency, µM (series often up to 96.7 µM), inactives show at the highest dose activity change, negative = cytotoxicity, hits mostly inhibitors | NIH 3T3 viability, CellTiter-Glo ATP luminescence, 48-72 h; also: % is scaled to controls: 0 for no effect and ±100 for the full control effect; nearly all actives have a fitted effect of over 55% in size
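Mouse fibroblast NIH 3T3 cells, 400 per well, received compound via pintool and were incubated for 48 or 72 hr prior to CellTiter-Glo ATP luminescence measurement.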
hNpr1 antagonist: antagonists of human natriuretic peptide receptor Npr1 | HEK293 hNpr1 GloSensor cGMP, ANP-stimulated luminescence | Potency, µM (series often up to 46.3 µM), without a hit: at the highest dose activity change, negative = inhibition, most hits filed as inhibitors | 76,000 compounds, 1.6% hits; calls by dose curve; also: % is scaled to controls: 0 for no effect and ±100 for the full control effect; nearly all actives have a fitted effect of over 60% in size
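Compound pre-incubated 30 min at room temperature on GloSensor-loaded HEK293 cells stably carrying hNpr1 and the pGS-40F cGMP biosensor. Stimulation uses hNppA at 0.1 nM final; luminescence is taken at baseline and 20 min post-agonist.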
FLuc inh: Photinus pyralis luciferase inhibition. Potency, µM (titrated, usually from 115 µM), most hits filed as inhibitors. purified P. pyralis luciferase, luminescence, biochemical. P08659. 76,000 compounds, 2.5% hits; also: % is scaled to controls: 0 for no effect and ±100 for the full control effect; nearly all actives have a fitted effect of over 65% in size
Target sequence (P08659 whole entry, looked up): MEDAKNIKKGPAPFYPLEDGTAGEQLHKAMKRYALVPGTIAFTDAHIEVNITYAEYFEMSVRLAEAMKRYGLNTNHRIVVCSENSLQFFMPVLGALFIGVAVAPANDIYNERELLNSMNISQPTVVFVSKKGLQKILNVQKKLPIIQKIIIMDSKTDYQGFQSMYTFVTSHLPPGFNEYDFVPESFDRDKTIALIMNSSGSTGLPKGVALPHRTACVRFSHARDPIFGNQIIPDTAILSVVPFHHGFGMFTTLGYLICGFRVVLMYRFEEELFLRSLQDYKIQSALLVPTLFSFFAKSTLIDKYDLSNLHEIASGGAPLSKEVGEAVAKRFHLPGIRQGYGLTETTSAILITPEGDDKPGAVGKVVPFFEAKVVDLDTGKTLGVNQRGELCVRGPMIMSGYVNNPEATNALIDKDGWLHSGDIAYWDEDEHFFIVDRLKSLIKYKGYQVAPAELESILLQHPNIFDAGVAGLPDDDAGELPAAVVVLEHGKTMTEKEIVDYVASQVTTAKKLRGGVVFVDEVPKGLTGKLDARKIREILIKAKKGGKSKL
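Luminescence read by CCD imaging after purified firefly luciferase (10nM final) was added to substrate buffer holding 10uM D-luciferin and 10uM ATP, pH 7.5, pre-dosed with compound.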
Npr1 antag conf: confirmation of human Npr1 natriuretic peptide receptor antagonists; shares compounds with hNpr1 antagonist; HEK293 hNpr1 cGMP GloSensor luminescence, ANP-stimulated; Potency, µM (series often up to 57.6 µM), inactives show top-dose activity change, negative = inhibition, hits mostly inhibitors; 1,400 compounds, 76% hits; AID 1347044; calls by dose curve; also: nearly all actives have a fitted effect of over 70% in size
Npr2 selectivity: selectivity test of Npr1 antagonists against human Npr2 | shares compounds with hNpr1 antagonist | HEK293 hNpr2 GloSensor cGMP luminescence, CNP-stimulated | Potency, µM (top dose mostly 57.6 µM), without a hit: top-dose activity change, negative = inhibition, usual class: inhibitors | 1,400 compounds, 67% hits | AID 1347046; calls by dose curve; also: nearly all actives have a fitted effect of over 70% in size
FLuc counter: FLuc enzyme inhibition, Npr1 counter-screen. purified FLuc enzyme, luminescence, Km substrate. AID 1347047. 1,400 compounds, 0.7% hits. Potency, µM (titrated, usually from 57.6 µM), without a hit: at the highest dose activity change, negative = inhibition, hits mostly inhibitors. shares compounds with hNpr1 antagonist; also: series mostly up to about 58 µM; 0% is about no effect
GloSensor ctrl: reduces cGMP signal in GloSensor control cells; AID 1347051; shares compounds with hNpr1 antagonist; 1,400 compounds, 69% hits; Potency, µM (highest dose often 57.6 µM), without a hit: top-dose activity change, negative = inhibition, hits mostly inhibitors; HEK293 GloSensor cGMP, SNP-stimulated, luminescence; calls by dose curve; also: % is scaled to controls: 0 for no effect and ±100 for the full control effect; nearly all actives have a fitted effect of over 70% in size
Numbers without * were called inactive; i = inactive; ? = inconclusive; nt = no result shown; [ ] = remark or other dose. Unless noted, calls follow the shape of the dose curve; as a rule, active = well fitted curve in the direction sought with a large enough effect; inconclusive = small, poorly fitted or top-dose-only effect, or another doubt; inactive = no such curve, though single readings can be large; an effect the other way counts as inactive or inconclusive. Potency is read from the fitted curve at half-maximal effect.

SMILES | HEK293 tox | 3T3 cytotox | hNpr1 antagonist | FLuc inh | Npr1 antag conf | Npr2 selectivity | FLuc counter | GloSensor ctrl
Cn1ncc2c(C(=O)NCCc3ccc(F)cc3)cc(-c3ccc(Cl)nc3)nc21 | -8% | -33% | nt | nt | nt | nt | nt | nt
Cc1ccc(F)cc1CN1CCOc2cc([S+](=O)([O-])N(C)C)ccc2C1 | 40µM* | ? | 35µM* | i | 40µM* | 40µM* | -2%[86.2 µM] | 35µM*
C[S+](=O)([O-])N1CCN(C(=O)c2nc3cccnc3n(CCc3ccccc3)c2=O)CC1 | 4% | -9% | nt | nt | nt | nt | nt | nt
COc1ccc(-c2noc(CC3CCN(C(=O)CCCc4ccccc4)CC3)n2)cc1 | 28µM* | ? | ? | i | 17µM* | 19µM* | -6% | 19µM*
Fc1ccc(CN2CCC(Oc3ccccc3-c3nc(-c4cnccn4)no3)C2)cc1F (stereo not drawn) | 25µM* | ? | -18% | i | ? | -29% | -16% | 0%
CC1=C(C(=O)OC(C)C)C(c2ccccc2Cl)N2C(CC(=O)N3CCOCC3)=CSC2=N1 (stereo not drawn) | ? | -31% | 14µM* | i | ? | ? | 2% | ?
O=C(NCc1ccccc1)c1ccccc1OC1CN(Cc2ccsc2)C1 | ? | 28µM* | -28% | i | ? | -29% | 4% | -3%
N#Cc1ccccc1CN1CCCC(C(=O)NCc2ccccc2)CCNC(=O)CC1 (stereo not drawn) | i | -11% | 4µM* | i | 14µM* | 6.1µM* | 3% | 15%
Cn1cc(-c2ccc(O)c(F)c2)c2nc(COc3ccc(Cl)cc3)cn2c1=O | 32µM* | 32µM* | 14µM* | i | 31µM* | 31µM* | ? | 28µM*
COc1ccc(-c2noc(CC3CCN(C(=O)c4cc(F)ccc4F)CC3)n2)cc1 | ? | ? | 7.1µM* | i | 6.9µM* | 6.9µM* | -4% | 4.3µM*
O=C(N[C@H]1CO[C@H]2[C@@H]1OC[C@@H]2Nc1nccc(-c2ccc(-c3ccccc3)cc2)n1)C1CCCCC1 | ? | ? | ? | i | 27µM* | ? | 1% | 22µM*
O=C(c1ccc(F)c(F)c1)N1CCC(n2cc(-c3nc(-c4ccccc4)no3)nn2)CC1 | ? | ? | 11µM* | i | 24µM* | 24µM* | -22% | 22µM*
COC(=O)CNC(=O)c1nc(-c2ccc(Cl)cc2)c2ccccn12 | -19%[172 µM] | ? | 17%[70.6 µM] | ? | nt | nt | nt | nt
CC(=O)N1CCC2(CC1)CCN(c1ncccc1C#N)CC2CO (stereo not drawn) | -2% | -3% | 6% | i | nt | nt | nt | nt
COCCn1ncc(N2CCC(C(=O)Nc3ccc(-c4nc5c(C)cccc5[nH]4)cc3)C2)cc1=O (stereo not drawn) | i | -12% | nt | nt | nt | nt | nt | nt
COCCN1C(=O)c2ccccc2C(C(=O)Nc2cc(Cl)ccc2OC)C12CCCC2 (stereo not drawn) | ? | -22% | ? | i | 14µM* | 8.6µM* | 5% | 11%
Cc1ccc(NC(=O)Cn2c(-c3ccc(Cl)cc3)nc(C)c(CCO)c2=O)c(C)c1 | i | 1% | 4% | i | nt | nt | nt | nt
Cc1ncnc(N2CCC(CO)(Cc3ccccc3C(F)(F)F)CC2)c1C | 40µM* | ? | 11µM* | i | 24µM* | 24µM* | 2% | 19µM*
CCCCOc1ccc(C(=O)N2CCC[C@H]2c2nc(-c3ccc(OC)cc3)no2)cc1 | 25µM* | ? | ? | i | ? | -26% | -16% | ?
CNC(=O)c1cc(C)nc2onc(C3CCCN(C(=O)C(C)(C)C)C3)c12 (stereo not drawn) | 3% | -2% | nt | nt | nt | nt | nt | nt
O=C(Nc1ccc(F)c(Cl)c1)c1cc2n(n1)CC(c1ccc3c(c1)OCO3)OC2 (stereo not drawn) | 45µM* | ? | ? | i | 27µM* | ? | -9% | ?
O=C(c1ccccc1)N1CCNc2cnc(Nc3cccc(F)c3)nc2C1 | ? | ? | 13µM* | i | 13µM* | 18µM* | -15%[86.2 µM] | 16µM*
CCC(C)NC(=O)N1CC(Oc2ccc(-c3noc(C4CCOCC4)n3)cc2)C1 (stereo not drawn) | ? | ? | 7.9µM* | i | 5.4µM* | 6.1µM* | -8% | 4.8µM*
COCCNC(=O)c1cn2cc(-c3cccnc3)sc2n1 | 3% | -22% | nt | nt | nt | nt | nt | nt
C[C@@H]1CN(c2cc(C3CC3)ncn2)C[C@@]1(O)C1CCC1 | ? | -22% | 3% | i | nt | nt | nt | nt
SMILES | HEK293 tox | 3T3 cytotox | hNpr1 antagonist | FLuc inh | Npr1 antag conf | Npr2 selectivity | FLuc counter | GloSensor ctrl
COc1cccc(-c2cc(C3CCN(C(=O)Nc4cccc(C)c4)CC3)[nH]n2)c1 | ? | ? | -23% | ? | nt | nt | nt | nt
COc1cccc(-c2noc(CC3CCN(C(=O)CCCc4ccccc4)CC3)n2)c1 | ? | ? | ? | i | ? | ? | 0% | 31µM*
CC(C)CCN1CCOc2cc(C(=O)Nc3ccc(F)cc3)ccc2C1 | ? | ? | ? | i | nt | nt | nt | nt
COc1ccc(-n2nc(C3CCN(Cc4cccc5ccccc45)CC3)[nH]c2=O)cc1 | ? | ? | 11µM* | i | 24µM* | 24µM* | 0% | 27µM*
CN(Cc1ccnc2ccccc12)C(=O)c1cn(Cc2ccc(Cl)cc2)nn1 | 35µM* | ? | 10µM* | i | 14µM* | 17µM* | 3% | 12µM*
CN(C)C[C@@H]1CN(Cc2ccncc2)C[C@H]1NC(=O)c1ccoc1 | -18% | -12% | 4% | i | nt | nt | nt | nt
Cc1cc(F)cc(CN2CCc3nc(C(=O)NCC4CC4)oc3CC2)c1 | ? | ? | 22µM* | i | 31µM* | 28µM* | 4%[86.2 µM] | 28µM*
COCC(=O)N1CCN(c2nccc(Nc3ccccc3Cl)n2)CC1 | -27% | ? | nt | nt | nt | nt | nt | nt
CC1=C[C@@H](CNC(=O)CCCC(=O)O)[C@H](C(C)C)C[C@H]1Cc1nc2ccc(Cl)cc2[nH]1 | -9% | -30% | 0% | i | nt | nt | nt | nt
O=C(C1CC1)N1CC(Oc2ccc(-c3noc(C4CCOCC4)n3)cc2)C1 | ? | ? | 10µM* | i | 9.7µM* | 11µM* | -11% | 9.7µM*
